USP28 inh: blocks human USP28 ubiquitin-rhodamine cleavage; purified USP28, Ub-rhodamine cleavage fluorescence, 30 min; inhibition, % at 25 µM; AID 1645857; actives 3% (n = 47,000)
USP8 block: inhibitors of human USP8 deubiquitinase; purified USP8, Ub-rhodamine cleavage fluorescence, 30 min; actives 4.2% (n = 47,000); inhibition, % at 20 µM
USP17 inh: inhibitors of human USP17 deubiquitinase | A8MUK1 | purified USP17, Ub-rhodamine cleavage fluorescence, 3 h | inhibition, % at 50 µM | actives 6.5% (n = 47,000)
USP30 inh: human USP30 deubiquitinase inhibition; Q70CQ3; purified USP30, Ub-rhodamine cleavage fluorescence; inhibition, % at 25 µM; actives 5.3% (n = 47,000); AID 1645860
USP10 inh: inhibitors of human USP10 deubiquitinase; actives 1.1% (n = 47,000); inhibition, % at 20 µM; purified USP10, Ub-rhodamine fluorescence, 60 min; Q14694; AID 1645856
The depositor's hits bear a star; . = no result shown. Most compounds without a hit are left out; they make up all but 14% or so of the library. Cut-off read from the data, not from the text of the source: active = inhibition above about 30%; inactive = the rest.

SMILES | USP28 inh | USP8 block | USP17 inh | USP30 inh | USP10 inh
Cc1ccccc1-c1nnc2sc(COc3ccc(Cl)cc3)nn12 | 53* | 31* | 68* | 80* | 26
Cc1cc(N2CCCC2)nc(N2CCN(C(=O)c3c(F)cccc3Cl)CC2)n1 | 6 | 0 | 11 | 10 | 0
CN=C(N)NCCC[C@H](N)C(=O)O | 11 | 24 | 16 | 31* | 0
O=C(CSc1nc(-c2ccccc2)c2ccccc2n1)NCCc1ccccc1 | 29 | 4 | 31* | 18 | 10
CSc1nc2cc(S(=O)(=O)N3CCCc4ccccc43)ccc2s1 | 9 | 6 | 1 | 9 | 12
Cc1ccc(Cn2c(C(=O)O)c(CNCc3ccco3)c3ccccc32)cc1 | 13 | 8 | 35* | -19 | 25
Cc1c(C)n(-c2ccccc2)c2ncn(CC(=O)NCc3cccc(F)c3)c(=O)c12 | -1 | 45* | 13 | 34* | 27
Cc1ccc(COc2cc(C(=O)NCc3ccccc3)c3ccccc3n2)cc1 | -8 | -26 | -20 | 1 | 2
O=C(NCc1ccccc1F)C1CCN(c2cnc3nccnc3c2)CC1 | -100 | -100 | -97 | -277 | -5
CC1=C(C(=O)Nc2cccnc2)C(c2cccc(OCc3ccccc3)c2)n2nnnc2N1 (centres undefined) | -3 | 37* | 10 | 21 | 18
O=c1[nH]c(CSc2ccc3c(c2)OCCO3)nc2cc(Cl)ccc12 | 3 | -9 | 6 | -2 | 1
CCOC(=O)c1ccc(NC(=O)CSc2nnc(CNC(=O)c3ccc(OC)cc3)o2)cc1 | 4 | 0 | 33* | 35* | 5
CNc1nnc(Cc2csc(N)n2)s1 | . | -48 | -110 | . | -4
Cc1c2c(nc3ccccc13)-c1ccccc1CC2 | 55* | 16 | 5 | -22 | 4
O=C(Nc1ccccc1Cl)c1csc(Cc2c(Cl)cccc2Cl)n1 | 10 | 26 | 37* | 48* | 16
COc1cc(NC(=O)Cn2c(=O)n(-c3ccc(CC(=O)NC4CCCC4)cc3)c(=O)c3ccccc32)cc(OC)c1 | 44* | 63* | 41* | 21 | 24
CN[C@H]1C[C@@H]2O[C@](C)([C@H]1OC)n1c3ccccc3c3c4c(c5c6ccccc6n2c5c31)C(=O)N[C@H]4O | -35 | -56 | -35 | -187 | -9
Cc1cccc(NC(=O)Cc2nc(-c3cccnc3)n[nH]2)c1C | -5 | -12 | -10 | -10 | -5
CS(=O)(=O)N1CCCC(NCc2ccccc2)CC1 (centres undefined) | 2 | 2 | 2 | 5 | 1
CN(C)CCNC(=O)c1nc2c(s1)CCCN2c1ncccn1 | 0 | 13 | 3 | 3 | 0
COc1ccccc1C(=O)Nc1cccc(N2CCCn3c(nc4ccccc43)C2)c1 | 15 | -2 | 6 | -15 | -6
CCOc1ccc(Nc2cc(C(=O)NCc3ccc(C)cc3)c3ccccc3n2)cc1 | . | 1 | 53* | . | 11
O=C(CSc1nnc(-c2cccnc2)o1)Nc1cccc(Cl)c1 | 15 | 2 | 33* | 30 | 0
COc1ccc(CC(=O)N2CCC3(C2)C(=O)N(C)c2ccccc23)c(Cl)c1 (centres undefined) | 1 | -8 | 5 | 16 | -3
CCN(CCCNC(=O)CCc1nnc2n(Cc3ccccc3)c(=O)c3ccccc3n12)c1cccc(C)c1 | 17 | 10 | . | 42* | 6
SMILES | USP28 inh | USP8 block | USP17 inh | USP30 inh | USP10 inh
CC1(C)Cc2nc(-c3ccccc3)nc(SCC(=O)Nc3ccccc3)c2CO1 | -5 | -18 | 0 | 0 | 6
O=C1NC(=O)/C(=C/c2ccc(OC(=O)c3ccc(Cl)cc3Cl)cc2)N1 | 31* | 94* | 38* | 62* | 45*
Nc1nc(N2CCN(c3ccc(Cl)cc3)CC2)c2[nH]cnc2n1 | -4 | 4 | 42* | 16 | 1
CCN(CC)S(=O)(=O)c1ccc2[nH]cc(C(=O)NCCCN3CCN(Cc4ccccc4)CC3)c(=O)c2c1 | 11 | -1 | -14 | -11 | -3
CSc1ncccc1C(=O)OCc1ccccc1 | 49* | 1 | 1 | -3 | 6
COc1ccc(NC(=O)c2oc(=O)c3ccccc3c2-c2ccccc2)cc1Cl | 1 | 18 | 6 | 0 | 8
Cc1ccc(-c2nonc2NC(=O)Cc2ccccc2)cc1 | 4 | 5 | 7 | 21 | 6
Cc1ccccc1-c1nc(-c2cccc(C(=O)N3CCCC3)c2)no1 | 7 | 9 | 14 | 36* | 2
Cn1c(CCN2CCN(c3ccc(F)cc3)CC2)nc2cc(NC(=O)c3ccc(Cl)cc3)ccc21 | 24 | 37* | 33* | 36* | 8
Cc1ccc(CNC(=O)C2(C)CCC(=O)N2CCCc2ccccc2)cc1 (centres undefined) | -9 | -3 | -4 | -3 | 1
CCN(c1cccc(C)c1)S(=O)(=O)c1ccc2c(c1)NC(=O)CC(=O)N2 | 6 | 13 | 7 | 20 | 3
O=C(Nc1ccc(Cl)cc1)c1nc(-n2cnnc2)ccc1Cl | 9 | -23 | 36* | 17 | 1
Cc1cccc(NC(=O)CCc2nnc3c(=O)n(-c4cccc(F)c4)ccn23)c1 | 4 | 38* | 7 | -1 | 6
CC(C)(C)C(=O)Nc1ccc(C(=O)Nc2cccc(-c3nnc(-c4ccccc4)o3)c2)cc1 | 30 | 4 | 44* | 55* | 38*
Cn1nc(-c2ccccc2)c(CO)c1SCc1ccc(Cl)cc1 | 3 | 13 | 16 | 22 | 1
Cc1cc(NC(=O)CN2C(=O)C(=O)c3ccccc32)ccc1-n1ncnn1 | -14 | 32* | 6 | -12 | 1
O=C(Nc1ccc2snnc2c1)Nc1ccc(F)cc1F | -10 | 74* | -14 | -39 | 28
CC(NC(=O)c1cc(C2CC2)[nH]n1)c1cc2ccccc2o1 (centres undefined) | 9 | 19 | 14 | 11 | -1
Cc1cccc(-c2nc(NC(=O)COc3ccc(F)cc3)no2)c1 | 61* | 83* | 71* | 68* | 15
Cc1cccc(NC(=O)CSc2nnc(CNc3ccc(Cl)cc3)n2C)c1C | 0 | 44* | -2 | -5 | -1
Cc1cn2c(=O)cc(COc3cccc(NC(=O)c4ccccc4)c3)nc2s1 | -21 | -16 | -21 | -23 | -4
O=C(/C=C/c1cccc(F)c1)N1CCc2ccccc21 | 8 | 42* | 20 | 29 | 9
CCc1cccc(-n2nnnc2N2CCN(C(=O)Nc3ccc4c(c3)OCCO4)CC2)c1 | 9 | -38 | . | -30 | 0
Cc1ccc(CCNC(=O)c2cc(OCc3ccc(C)cc3)nc3ccccc23)cc1 | 4 | -10 | 10 | 0 | 3
CC(C)(C)OC(=O)N1CC2(Cc3ccccc3CN2)C1 | -10 | 4 | -2 | -5 | -2
COc1ccccc1-c1nc(-c2cn(-c3ccc(C)cc3)nn2)no1 | 1 | 4 | 62* | 11 | 2

High-throughput results: PubChem BioAssay, Buhrlage Lab, Dana-Farber Cancer Institute and Novartis Institutes for BioMedical Research (Cambridge, Mass)
